# Results from PubChem BioAssay (NCATS).
# The source made the active and inactive calls. The call rests on the fitted dose curve; in most records, active means well fitted curve in the direction sought with a large enough effect; inconclusive means small, poorly fitted or top-dose-only effect, or effect the other way, or another doubt; inactive means no such curve, though single readings can be large or run the other way.
# Test: qHTS for Inhibitors of Cell Surface uPA Generation: Validation Assay (AID 493164);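 further: RAW 264.7 macrophage cells exposed to compound for 18 h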
# Conditions: mouse cells, plasminogen activation; series mostly up to 38.3 µM
# Method in brief: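 ATP-Lite luminescence read-out: ATP remains high when uPA activity-dependent LF translocation into the cytoplasm is blocked. RAW 264.7 cells, 18 h compound exposure at 37 C; 7-point titration, 2.45 nM to 38.3 uM final.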
row,SMILES,outcome
1,NC/C=C\C(=O)O,inactive
2,N#CC(C#N)=C(N)/C(C#N)=C/c1ccc(O)cc1,inactive
3,C=CC1(C)CC(=O)C2(O)C(C)(O1)C(OC(C)=O)C(O)C1C(C)(C)CCC(O)C12C (stereo not drawn),inactive
4,Nc1ncnc2c1ncn2C1CCCC1,inactive
5,Cc1cccc(C2CN(C)CCc3c2cc(O)c(O)c3Cl)c1 (stereo not drawn),inactive
6,Cc1nc2c(OCc3ccccc3)cccn2c1CC#N,inactive
7,OC[C@H]1NC[C@@H](O)[C@@H]1O,inactive
8,O=C(O)c1ccccc1Nc1cccc(OCc2ccc3ccccc3n2)c1,inactive
9,Nc1ccc(N2C(=O)c3ccccc3C2=O)c(Cl)c1,inactive
10,CCCCOc1cc(CC2CNC(=O)N2)ccc1OC (stereo not drawn),inactive
11,O=[N+]([O-])c1cccc2cn[nH]c12,inactive
12,NCCS(=O)O,inactive
13,Cn1ccnc1,inactive
14,NC1C=CC=C(C(=O)O)C1 (stereo not drawn),inactive
15,NCCNS(=O)(=O)c1cccc2c(Cl)cccc12,inactive
16,Nc1ccc(-c2nc3ccc(-c4nc5ccc(N)cc5[nH]4)cc3[nH]2)cc1,inactive
17,Oc1cc2c(cc1O)C(c1ccccc1)CNCC2 (stereo not drawn),inactive
18,O=C(O)C1CCNCC1,inactive
19,CCN(CC)CCOC(=O)c1cc(Cl)c(N)cc1OC,inactive

row,SMILES,outcome
1,CC1=C(C(=O)O)N2C(=O)[C@@H](NC(=O)C(N)C3=CCC=CC3)[C@H]2SC1 (stereo partly drawn),inactive
2,CCCCS(=N)(=O)CC[C@H](N)C(=O)O (stereo partly drawn),inactive
3,CSC(=N)N,inactive
4,O=C(O)C1CCCNC1 (stereo not drawn),inactive
5,O=C1C2C=CC=CC2=NC(=S)N1CCN1CCC(=C(c2ccc(F)cc2)c2ccc(F)cc2)CC1 (stereo not drawn),inactive
6,CC(=O)[C@H]1CCC2C3CC=C4C[C@@H](OS(=O)(=O)O)CC[C@]4(C)C3CC[C@@]21C (stereo partly drawn),inactive
7,OC[C@H]1O[C@@H](n2cnc3cncnc32)[C@H](O)[C@@H]1O,inactive
8,NC1CCN(O)C1=O (stereo not drawn),inactive
9,O=c1ccn([C@@H]2O[C@H](COP(=O)(O)OP(=O)(O)O)[C@@H](O)[C@H]2O)c(=O)[nH]1,inactive
10,OCC1NCC(O)C(O)C1O (stereo not drawn),inactive
11,COC(=O)C(N)Cc1ccc(Cl)cc1 (stereo not drawn),inactive
12,CSC(N)=NCCC[C@H](N)C(=O)O,inactive
13,CN1C2CCC1CC(OC(c1ccccc1)c1ccccc1)C2 (stereo not drawn),inactive
14,COc1cc(CC(=O)O)ccc1O,inactive
15,COc1cc(N)c(Cl)cc1C(=O)OCCN1CCCCC1,inactive
16,NCCCNCCCCNCCCN,inactive
17,O=c1oc(Cl)c(Cl)c2ccccc12,inactive
18,Cn1cc(C(=O)OCC2CCN(CCNS(C)(=O)=O)CC2)c2ccccc21,inactive
19,CC(C)(CO)Cc1cc(C(C)(C)C)c(O)c(C(C)(C)C)c1,inactive
